The values below come from the supplement of paper PMC6522484.

± gives the standard deviation of the averaged measurements.

Test [1] deals with DLD1. Kind of test: cell viability (CellTiter-Glo) relative to plate median (fraction of plate median); higher = more viable cells. The following applies: 5 µM; treatment time 24 h; reporter: 7TFP. The gist of the method:
(§1)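 Normalisation used webcellHTS2 in additive mode without log transformation, scaling each well's luminescence to the plate median. The luminescence was firefly luciferase or CellTiterGlo, read on a Tecan F500 from parallel plates of colorectal cancer cells stably transduced with lentiviral TCF/Wnt firefly luciferase reporters. Those cells had been given library compounds at a final 5 µM for 24 h, and two independent replicates were averaged.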
(In general: In ATP-based viability assays light output follows the ATP content of the culture.)

A further test deals with HCT116. Described as above. The following applies: 5 µM; treatment time 24 h; reporter: TCF4/Wnt. The gist of the method:
as §1

Test [2] concerns SW480. Described as above. The settings on record: 5 µM; treatment time 24 h; reporter: 7TFP. Summed up:
as §1

For test [3], the system named is DLD1. Kind of test: TCF/Wnt firefly luciferase reporter signal relative to plate median (fraction of plate median); higher = higher Wnt reporter signal. The following applies: 5 µM; treatment time 24 h; reporter: 7TFP. The gist of the method: as §1
Background: In a reporter assay the amount or activity of a reporter protein is the signal.

The test system of test [4] is SW480. Described as above. The following applies: 5 µM; treatment time 24 h; reporter: 7TFP. The gist of the method:
as §1

In the case of `CO/N=C(\C(=O)N[C@@H]1C(=O)N2C(C(=O)OC(C)OC(C)=O)=C(COC(N)=O)CS[C@H]12)c1ccco1` (stereo not given in full), the cell viability with DLD1 [1] turned out to be 1.03; in the test with HCT116, 1.05 ± 0.079; in the test on SW480 [2] it was 0.9685 ± 0.005. The “TCF/Wnt firefly luciferase reporter signal” value with DLD1 [3] was 0.981 ± 0.027; in the test with SW480 [4], 1.
On the same counts, the results for `COc1cc(O)c2c(=O)c(O)c(-c3ccc(O)c(O)c3)oc2c1` are 1.06 ± 0.014, 0.992 ± 0.11, 1.065 ± 0.0071, 1 ± 0.12 and 1.045 ± 0.0071.
On the same counts, the results for `c1ccc2c(c1)CN1CCCC1=N2` are 1.03 ± 0.028, 1.09 ± 0.24, 0.998 ± 0.032, 0.935 ± 0.15 and 0.944 ± 0.064.
On the same counts, the results for `CC(C)(Oc1ccc(Cl)cc1)C(=O)O` are 1.04 ± 0.021, 1.17 ± 0.057, 1.035 ± 0.0071, 1.07 ± 0.13 and 1.1 ± 0.057.
`CC1=CC(=O)CC(C)(C)C1(O)/C=C/C(C)=C\C(=O)O` (mixture of isomers) [ABSCISIC ACID (cis,trans; )]: the values for the cell viability with DLD1 [1], in the test on HCT116 and in the test on SW480 [2] were 1.05 ± 0.021, 1.1 ± 0.021 and 1.03 ± 0.064, respectively. In addition, the results for the “TCF/Wnt firefly luciferase reporter signal” value with DLD1 [3] and in the test with SW480 [4] were 1.08 ± 0.092 and 1.18 ± 0.13, respectively.
The corresponding values for `CCN(CC)CC(=O)Nc1c(C)cccc1C` are 1.05, 1.1 ± 0.021, 1.02 ± 0.021, 1.06 ± 0.05 and 1.03 ± 0.021.
With `CCN(CC)CCOc1ccc2c(c1)C(=O)c1cc(OCCN(CC)CC)ccc1-2`, the cell viability in the test on DLD1 [1] was determined as 0.941 ± 0.083; in the test on HCT116, 0.925 ± 0.072; in the test on SW480 [2], 0.998 ± 0.045. Also, the entries for the “TCF/Wnt firefly luciferase reporter signal” value in the test with DLD1 [3] and in the test with SW480 [4] were 1.05 ± 0.093 and 1.02 ± 0.06, respectively.
On the same counts, the results for `O=C(O)c1cccc(O)c1O` are 1.01 ± 0.047, 1.14 ± 0.035, 1.02 ± 0.068, 0.954 ± 0.034 and 0.947 ± 0.0085.
As for `CC[C@]1(O)C[C@@H]2CN(CCc3c([nH]c4ccccc34)[C@@](C(=O)OC)(c3cc4c(cc3OC)N(C)[C@H]3[C@@](O)(C(=O)OC)[C@H](OC(C)=O)[C@]5(CC)C=CCN6CC[C@]43[C@@H]65)C2)C1`, the cell viability in the test with DLD1 [1] was found to be 0.879 ± 0.16; in the test with HCT116, 0.477 ± 0.019; with SW480 [2] it was 1.1 ± 0.035. Further, the “TCF/Wnt firefly luciferase reporter signal” value in the test on DLD1 [3] is 0.803 ± 0.15; in the test with SW480 [4] it was 0.867 ± 0.2.
With `CC(C)[C@@H]1CC[C@@H](C)CC1=O`, the results for the cell viability with DLD1 [1], in the test with HCT116 and with SW480 [2] were 1.01 ± 0.033, 1.16 ± 0.11 and 1.04 ± 0.028, respectively. For the same compound, the “TCF/Wnt firefly luciferase reporter signal” value with DLD1 [3] is 0.906 ± 0.087; in the test on SW480 [4] it was 0.904 ± 0.037.
The corresponding values for `CC(=O)OCC(=O)[C@@]1(O)[C@H](C)C[C@H]2[C@@H]3CCC4=CC(=O)C=C[C@]4(C)[C@@]3(F)[C@@H](O)C[C@@]21C` are 1.06 ± 0.085, 0.952 ± 0.054, 1.02 ± 0.088, 0.958 ± 0.037 and 0.969 ± 0.044.
The corresponding values for `CC(C)(C)CC(C)(C)c1ccc(O)c(Cc2ccc(Cl)cc2Cl)c1` are 0.987 ± 0.075, 1.05 ± 0.05, 1.03 ± 0.014, 0.86 ± 0.012 and 0.891 ± 0.11.
`CN(C)CCC=C1c2ccccc2C=Cc2ccccc21`: the cell viability was found to be 1.02 ± 0.034 in the test on DLD1 [1], 0.998 ± 0.046 in the test on HCT116 and 1.035 ± 0.0071 in the test with SW480 [2]. The figures for the “TCF/Wnt firefly luciferase reporter signal” value in the test on DLD1 [3] and in the test with SW480 [4] were 0.991 ± 0.042 and 0.969 ± 0.0085, respectively.
